Among all 5,500 compounds or so, about 2,000 (36%) were called active. Inconclusive results (about 18%) are left out. Cut-off read from the data, not from the text of the source: active = normalized growth mostly below about 0.91 (no sharp cut-off); inconclusive = no clear call, values can overlap the other calls; inactive = mostly above about 0.92. This is one part of the list.
Assay: chemical genetic growth profiling, strain panel (AID 1159580);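 note: tested at 20 µM; growth read once vehicle control cultures reached saturation at 30 °C; 1 = growth at the plate median or of vehicle wells; lower values mean less growth of the strain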
Details: growth OD
[1] = S. cerevisiae deletion strains, locus YAL013W, strain DEP1, hits give low values
[2] = S. cerevisiae deletion strains, locus YDR150W, strain NUM1, hits give low values
[3] = S. cerevisiae deletion strains, locus YGR229C, strain SMI1, hits give low values
[4] = S. cerevisiae deletion strains, locus YJR075W, strain HOC1, hits give low values
[5] = S. cerevisiae deletion strains, locus YMR263W, strain SAP30, hits give low values
[6] = S. cerevisiae deletion strains, locus YNL128W, strain TEP1, hits give low values
[7] = S. cerevisiae deletion strains, locus YNL153C, strain GIM3, hits give low values
[8] = S. cerevisiae deletion strains, locus YNL322C, strain KRE1, hits give low values
[9] = S. cerevisiae deletion strains, locus YPL055C, strain LGE1, hits give low values
[10] = S. cerevisiae deletion strains, locus YPL241C, strain CIN2, hits give low values
[11] = S. cerevisiae deletion strains, locus YAL040C, strain CLN3, hits give low values
[12] = S. cerevisiae deletion strains, locus YCL061C, strain MRC1 (second series), hits give low values
[13] = S. cerevisiae deletion strains, locus YDR363W, strain ESC2, hits give low values
[14] = S. cerevisiae deletion strains, locus YER002W, strain NOP16, hits give low values
[15] = S. cerevisiae deletion strains, locus YNL197C, strain WHI3, hits give low values
[16] = S. cerevisiae deletion strains, locus YNL224C, strain SQS1, hits give low values
[17] = S. cerevisiae deletion strains, locus YOR083W, strain WHI5 (second series), hits give low values

Measured: normalized growth

O=C1c2ccccc2C(=O)N1CN1CCC(O)(c2ccc(Cl)cc2)CC1
inactive: [1] 0.975 | S. cerevisiae deletion strains, locus YBR229C, strain ROT2, hits give low values 0.982 | S. cerevisiae deletion strains, locus YDL101C, strain DUN1, hits give low values 0.988 | S. cerevisiae deletion strains, locus YDL134C, strain PPH21, hits give low values 1.01 | [2] 1.01 | S. cerevisiae deletion strains, locus YEL061C, strain CIN8, hits give low values 0.991 | S. cerevisiae deletion strains, locus YGR078C, strain PAC10, hits give low values 0.981 | [3] 0.999 | S. cerevisiae deletion strains, locus YHR030C, strain SLT2, hits give low values 0.953 | S. cerevisiae deletion strains, locus YHR087W, strain rtc3, hits give low values 0.99 | S. cerevisiae deletion strains, locus YJR043C, strain POL32, hits give low values 0.966 | [4] 0.987 | S. cerevisiae deletion strains, locus YKL190W, strain CNB1, hits give low values 1.01 | S. cerevisiae deletion strains, locus YLR039C, strain RIC1, hits give low values 0.988 | S. cerevisiae deletion strains, locus YLR058C, strain SHM2 (second series), hits give low values 0.978 | S. cerevisiae deletion strains, locus YLR085C, strain ARP6, hits give low values 1.06 | S. cerevisiae deletion strains, locus YLR262C, strain YPT6, hits give low values 0.93 | S. cerevisiae deletion strains, locus YML094W, strain GIM5, hits give low values 1.02 | S. cerevisiae deletion strains, locus YMR219W, strain ESC1, hits give low values 0.993 | [5] 0.926 | [6] 0.987 | [7] 1.02 | S. cerevisiae deletion strains, locus YNL298W, strain CLA4 (second series), hits give low values 0.974 | [8] 0.985 | S. cerevisiae deletion strains, locus YNR030W, strain Alg12, hits give low values 0.991 | [9] 0.947 | [10] 1.01 | S. cerevisiae deletion strains, locus YPR135W, strain CTF4, hits give low values 0.94 | S. cerevisiae strains, strain wild type, hits give low values 0.992

O=C(CCCN1CCC2(CC1)C(=O)N(CCc1ccc(N=C=S)cc1)CN2c1ccccc1)c1ccc(F)cc1
inactive: [11] 1.04 | [12] 0.982 | [13] 0.972 | [14] 1.03 | [3] 0.984 | [4] 0.968 | [5] 0.987 | S. cerevisiae deletion strains, locus YMR307W, strain GAS1, hits give low values 0.982 | S. cerevisiae deletion strains, locus YNL175C, strain NOP13, hits give low values 1 | [15] 1.02 | [16] 1.05 | [8] 0.948 | [17] 1.08 | [9] 0.916 | [10] 0.984

O=C1NCN(c2ccccc2)C12CCN(CCCC(c1ccc(F)cc1)c1ccc(F)cc1)CC2
inactive: [1] 1.01 | [11] 0.995 | [12] 1 | [2] 0.987 | [13] 0.992 | [14] 1.03 | [4] 0.998 | [5] 1 | [6] 1.05 | [7] 0.982 | [15] 1.09 | [16] 1.07 | [8] 1 | [17] 1.09 | [10] 1

From PubChem BioAssay AID1159580 (chemical genetic matrix, 2015)
